Test results published in the supplement of paper PMC6089552.
Several values for one entry are separate records, joined by “and”; a condition that tells them apart may be missing. Equal values may be shown once. In all, about 3,200 compounds went through this assay and about 300 (9.4%) showed activity. The list comes from a sample in which actives are over-represented; it also holds similar structures and randomly drawn compounds.

System: A673/TR/shEF
Assay: cell viability (LOESS-normalised, relative to median of negative controls) (log2 ratio); higher = more viable cells (less compound effect), active = hit call of the paper (over 3 MAD below the median)
Details: treatment time: 72 h
Method in brief: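 For three days, A673/TR/shEF Ewing sarcoma cells in 384-well plates (1,500 per well) were treated with library compounds at two or more concentrations or with DMSO controls, after doxycycline had been added or withheld 24 h beforehand to induce EWS-FLI1 shRNA knockdown. Viability was read by CellTiter-Glo luminescence on an Envision reader. The data were LOESS-corrected per plate, divided by the median of negative controls and log2-transformed.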

[1] = 0.25 µM, library screen: screen1, EWS-FLI1 expression: high (no doxycycline)
[2] = 0.25 µM, library screen: screen1, EWS-FLI1 expression: low (doxycycline-induced shRNA knockdown)
[3] = 2.5 µM, library screen: screen1, EWS-FLI1 expression: high (no doxycycline)
[4] = 2.5 µM, library screen: screen1, EWS-FLI1 expression: low (doxycycline-induced shRNA knockdown)
[5] = 0.025 µM, library screen: screen1, EWS-FLI1 expression: high (no doxycycline)
[6] = 0.025 µM, library screen: screen1, EWS-FLI1 expression: low (doxycycline-induced shRNA knockdown)
[7] = 25 µM, library screen: screen1, EWS-FLI1 expression: high (no doxycycline)
[8] = 25 µM, library screen: screen1, EWS-FLI1 expression: low (doxycycline-induced shRNA knockdown)
[9] = 0.25 µM, library screen: screen2, EWS-FLI1 expression: high (no doxycycline)
[10] = 0.25 µM, library screen: screen2, EWS-FLI1 expression: low (doxycycline-induced shRNA knockdown)
[11] = 2.5 µM, library screen: screen2, EWS-FLI1 expression: high (no doxycycline)
[12] = 2.5 µM, library screen: screen2, EWS-FLI1 expression: low (doxycycline-induced shRNA knockdown)

Measured: cell viability (log2)

O=C(Nc1c(-c2ccccc2)nc2ccc(Cl)cn12)c1ccc(F)cc1
inactive: [1] 0.0947 | [2] 0.0794 | [3] 0.184 | [4] -0.0685

NCC1OC(OC2C(N)CC(N)C(OC3OC(CO)C(O)C(N)C3O)C2O)C(O)C(O)C1O (centres undefined)
inactive: [1] 0.121 | [2] -0.0254 | [3] 0.206 | [4] 0.0929

COC(=O)c1c(C)c2c(c(C)c1OC(C)=O)OC(=O)c1c(C)c(Cl)c(O)c(Cl)c1O2
inactive: [1] 0.0664 | [2] 0.0141 | [3] 0.0918 | [4] 0.03

C[C@@H]1[C@H]2[C@H](O[C@@H]3O[C@H](CO)[C@@H](O)[C@H](O)[C@H]3O)OC=C(C(=O)O)[C@H]2C[C@@H]1O
inactive: [1] 0.0698 | [2] 0.0626 | [3] 0.106 | [4] -0.0365

COCc1cc(O)c(O)c(O)c1-c1c(COC)cc(O)c(O)c1O
active: [7] -4.25 | [8] -2.42
inactive: [5] 0.13 | [6] 0.0379 | [1] 0.161 | [2] -0.00717 | [3] -0.00977 | [4] 0.159

COc1cc(O)c(C)c(O)c1
inactive: [1] 0.0455 | [2] 0.156 | [3] 0.0996 | [4] 0.176

COc1c(O)cc(O)cc1O
inactive: [1] 0.0746 | [2] 0.0275 | [3] 0.127 | [4] 0.0739

CC(=O)c1c(C(C)=O)c(C)n(-c2cc(C)cc(C)c2)c1C
inactive: [1] 0.0993 | [2] 0.13 | [3] 0.0722 | [4] 0.0963

CC(C)N1C(=O)C(=Cc2ccc(F)cc2)SC1=S
inactive: [1] 0.0751 | [2] 0.059 | [3] 0.129 | [4] -0.0496

O=S(=O)(c1cccc2cnccc12)N1CCNCC1
inactive: [9] 0.166 | [10] 0.045 | [11] 0.145 | [12] 0.0254

O=S(=O)(c1cccc2c(Cl)cccc12)N1CCCNCC1
active: [3] -0.211 | [7] -0.331
inactive: [5] 0.198 | [6] -0.106 | [1] 0.179 | [2] -0.113 | [9] 0.275 | [10] 0.144 | [4] -0.13 | [11] 0.128 | [12] 0.122 | [8] -0.103

c1cc(CN2CCCNCCNCCCNCC2)ccc1CN1CCCNCCNCCCNCC1
inactive: 0.103 µM, library screen: screen3, EWS-FLI1 expression: high (no doxycycline) 0.00595 | 0.103 µM, library screen: screen3, EWS-FLI1 expression: low (doxycycline-induced shRNA knockdown) 0.0496 | 0.308 µM, library screen: screen3, EWS-FLI1 expression: high (no doxycycline) 0.0705 | 0.308 µM, library screen: screen3, EWS-FLI1 expression: low (doxycycline-induced shRNA knockdown) 0.00482 | 0.926 µM, library screen: screen3, EWS-FLI1 expression: high (no doxycycline) 0.086 | 0.926 µM, library screen: screen3, EWS-FLI1 expression: low (doxycycline-induced shRNA knockdown) 0.0433 | 2.8 µM, library screen: screen3, EWS-FLI1 expression: high (no doxycycline) 0.0246 | 2.8 µM, library screen: screen3, EWS-FLI1 expression: low (doxycycline-induced shRNA knockdown) 0.0244 | 8.3 µM, library screen: screen3, EWS-FLI1 expression: high (no doxycycline) 0.0572 | 8.3 µM, library screen: screen3, EWS-FLI1 expression: low (doxycycline-induced shRNA knockdown) 0.0352 | 25 µM, library screen: screen3, EWS-FLI1 expression: high (no doxycycline) 0.0828 | 25 µM, library screen: screen3, EWS-FLI1 expression: low (doxycycline-induced shRNA knockdown) 0.0617

O=S(=O)(c1cccc2cnccc12)N1CCCNCC1
0.333: [1]
0.279: [5]
inactive: [6] -0.0219 | [2] -0.0194 | [4] 0.0781 | [8] 0.0444
active: [3] -0.187 | [7] -0.284

CC1CNCCN1S(=O)(=O)c1cccc2cnccc12 (centres undefined)
active: [7] -0.155
0.301: [1]
inactive: [6] 0.0557 | [2] 0.0236 | [9] 0.145 and 0.204 | [10] 0.0425 and 0.187 | [3] -0.0561 | [4] 0.0655 | [11] 0.0837 and 0.258 | [12] 0.0573 and 0.209 | [8] 0.112
0.354: [5]

O=S(=O)(c1cccc2c(I)cccc12)N1CCCNCC1
active: [3] -0.248 | [7] -0.335 | [8] -0.197
inactive: [5] 0.188 | [6] -0.167 | [1] 0.201 | [2] -0.255 | [9] 0.178 | [10] 0.133 | [4] -0.111 | [11] 0.0746 | [12] 0.0593

CC(C)CCC[C@@H](C)[C@H]1CC[C@H]2[C@@H]3CC[C@H]4C[C@H](O)CC[C@]4(C)[C@H]3CC[C@]12C
inactive: [1] 0.14 | [2] 0.0986 | [3] 0.118 | [4] 0.0759

O=C(O)/C=C1/CCCc2ccccc2C1O (centres undefined)
inactive: [1] 0.0671 | [2] 0.163 | [9] 0.165 | [10] 0.0537 | [3] 0.139 | [4] 0.187 | [11] 0.071 | [12] 0.0654

CC(=O)O[C@@H]1CC2C(C)(C)[C@H](O)C=C[C@]2(C)C2CC[C@@]3(C)[C@H](c4ccoc4)OC(=O)C4OC43[C@@]21C (some centres undefined)
inactive: [1] 0.000168 | [2] 0.0262 | [3] 0.0677 | [4] 0.0357

Cc1c(C(=O)O)c(O)cc2c1C(=O)c1c(O)c([C@@H]3O[C@H](CO)[C@@H](O)[C@H](O)[C@H]3O)c(O)c(O)c1C2=O
inactive: [1] 0.057 | [2] 0.112 | [3] 0.0928 | [4] 0.184

Cc1ccc2nc(NC3=NC(CC(=O)O)C(=O)N3)nc(C)c2c1 (centres undefined)
inactive: [1] 0.016 | [2] -0.0194 | [3] 0.0679 | [4] -0.193

CCOc1cccc(=O)c2c(C)[nH]c(C)c12
inactive: [1] 0.0528 | [2] 0.134 | [3] 0.0744 | [4] 0.088

CC1=C2C(O)C(=O)OC3CC4C(C)(C)C(=O)CCC4(C)C(CC1)C23C (centres undefined)
inactive: [1] 0.149 | [2] 0.0333 | [3] 0.0817 | [4] 0.166

CO/N=C(\C(=O)N[C@@H]1C(=O)N2C(C(=O)O)=C(CSc3nc(=O)c(=O)[nH]n3C)CS[C@H]12)c1csc(N)n1
inactive: [1] 0.112 | [2] 0.0388 | [9] 0.21 | [10] 0.115 | [3] 0.082 | [4] 0.12 | [11] 0.149 | [12] 0.12

CC(=O)Oc1c(Cl)c(C)c2c(c1Cl)OC(=O)c1c(C)c(Cl)c(OC(C)=O)c(Cl)c1O2
inactive: [1] 0.0776 | [2] 0.0649 | [3] 0.0636 | [4] -0.0345
